In the library only some 20% were active in any assay of this set; here they are far more common.
Pf growth 96h = Primary qHTS for delayed death inhibitors of the malarial parasite plastid, 96 hour incubation; P. falciparum luciferase reporter growth, 96 h; AID 504834, 2011; 6.9% of 320,000 active; Potency, µM (doses to about 28.7 µM), actives largely listed as inhibitors
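Delayed-death screen, second-generation endpoint: infected erythrocytes, 2% hematocrit, 0.05% parasitemia final; 96 hours at 37 C, 5% CO2; luciferase detection reagent; luminescence decrease equals reduced growth.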
Pf growth 48h = Primary qHTS for delayed death inhibitors of the malarial parasite plastid, 48 hour incubation; P. falciparum luciferase growth in erythrocytes, 48 h; AID 504832, 2011; Potency, µM (doses to about 28.7 µM), usual class: inhibitors; 5.9% of 310,000 active
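Compounds are pin-transferred into medium, infected erythrocytes (2% hematocrit, 0.1% parasitemia final) are added, and plates sit one parasite generation at 37 C in 5% CO2. Detection reagent is then added and luminescence measured.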
Shiga inhibitor = A qHTS for Small Molecule Inhibitors of Shiga Toxin | AID 2315, 2010 | Vero cells, Shiga toxin protein synthesis inhibition reporter | inhibition, % at 38.7 µM | 9.2% of 290,000 active; in the data active = inhibition mostly above about 28%, no sharp cut-off; inactive = mostly below about 43%
HCMV inh = qHTS Assay for inhibitors of the human cytomegalovirus (HCMV); HFF cells, HCMV-luciferase reporter, 72 h; stronger effect = lower value; activity change, negative = inhibition, % at 57.5 µM; 4.5% of 410,000 active; AID 1259415, 2018; in the data active = activity change below about -60%; inconclusive = no clear call, values can overlap the other calls; inactive = above about -39%
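Screen run at 2 compound doses on HFFs infected with reporter HCMV, MOI 1 PFU/cell. Luciferase activity from cell lysates at 72 h post infection gave inhibition relative to buffer-only and Salinomycin wells.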
CHX counter = Cycloheximide Counterscreen for Small Molecule Inhibitors of Shiga Toxin. AID 2314, 2010. max response, %. 12% of 300,000 active. cell reporter, cycloheximide protein synthesis inhibition counterscreen; in the data active = max response mostly above about 13%, no sharp cut-off; inactive = mostly below about 14%; also: read at 38.3 µM for the half of the compounds with a filed dose
A number is an active result; . = inactive; ? = inconclusive; / = no result given; [ ] = another dose, or the depositor's remark. Unless noted, calls follow the shape of the dose curve; as a rule, active = well fitted inhibition curve with a large enough effect; inconclusive = small, poorly fitted or top-dose-only effect, or another doubt; inactive = no such curve, though single readings can be large or run the other way.

SMILES | Pf growth 96h | Pf growth 48h | Shiga inhibitor | HCMV inh | CHX counter
S=C(NCCc1ccc(Cl)cc1)NC1CCCC1 | ? | . | 71 | -69 | 44
COc1ccccc1-n1cnc2cc(NCc3ccccc3O)ccc21 | ? | ? | 69.8 | . | 21.7
COc1ccc(-c2noc(-c3cccs3)n2)cc1OC | . | . | 69 | . | 52
COc1ccc(CC2(C)OC(c3ccc(Cl)cc3)=NN2C(C)=O)cc1 (configuration not stated) | . | ? | . | . | .
Cc1cc(Oc2ccccc2)nc(NCc2ccccc2)n1 | . | . | . | . | .
CC(C)CNS(=O)(=O)c1ccc(CCC(=O)Nc2ccc3c(c2)OCCO3)cc1 | . | 12µM | . | . | .
Cc1ccc(CN2[C@@H](CC3CCCCC3)COCCS2(=O)=O)cc1 | ? | . | . | -70 | .
CCCCN(CCO)CCCC | . | . | / | . | /
CC1(C(=O)NCc2ccccc2)CCC(=O)N1CCc1c[nH]c2ccccc12 (configuration not stated) | / | / | / | . | /
COc1cc(C=Nc2c(C)cc(C)cc2C)ccc1OC(C)=O | . | . | . | . | .
Cc1ccc(C(=O)NNC(=O)Cc2cccs2)cc1 | . | . | . | . | 19.8
O=C(CC1C(=O)NCCN1Cc1c(F)cccc1Cl)NCCCOc1cccnc1 (configuration not stated) | 15µM | . | . | . | .
NS(=O)(=O)c1ccc(CCNC(=O)Cc2ccc(S(=O)(=O)N3CCCC3)s2)cc1 | . | . | . | . | .
COc1ccc(CN([C@H](C)CO)S(=O)(=O)N(Cc2ccccc2)[C@H](CO)C(C)C)cc1 | ? | ? | / | . | /
O=C(NCc1nc2ccccc2n1Cc1ccccc1Cl)c1ccccc1 | / | / | / | . | /
CN(CCc1ccccn1)C(=O)CCC1CCCN(C(=O)c2cccc(N(C)C)c2)C1 (configuration not stated) | . | . | . | . | .
O=C(CNC(=O)c1ccccc1Cl)OCc1cc(=O)n2nc(C3CC3)sc2n1 | / | / | / | . | /
NC(=O)c1ccc(N2CCN(c3ccc(O)cc3)CC2)c([N+](=O)[O-])c1 | 1.7µM | ? | . | -66 | .
CCc1ccc(OCCCC(=O)Nc2nccs2)cc1 | . | ? | 52.9 | . | 28.6
CCOC(=O)c1c(C)nc2cc(C)ccn12 | . | . | . | . | .
O=C(Cn1cnc2c(nnn2-c2ccccc2)c1=O)N1CCCc2ccccc21 | ? | . | . | . | .
CCc1ccccc1NC(=O)Cn1c(=O)n(CCCS(=O)(=O)C2CCCCC2)c(=O)c2ccccc21 | / | / | / | . | /
CCOC(=O)c1ccc(NC(=O)N2CCc3ccccc32)cc1 | / | . | 58.4 | . | 28.6
Cn1nc([N+](=O)[O-])nc1Oc1ccc2ccccc2c1 | . | / | . | -65 | .
Cc1oc(-c2ccc(C(=O)NCc3cccc(F)c3)cc2)nc1COc1ccccc1 | / | / | / | . | /
SMILES | Pf growth 96h | Pf growth 48h | Shiga inhibitor | HCMV inh | CHX counter
Cc1ccc(N(Cc2ccccc2)C(=O)c2cccc(S(=O)(=O)N3CC(C)OC(C)C3)c2)cc1 (configuration not stated) | ? | 10.4µM | / | ? | /
Cc1ccc(N2C(=O)CSC2c2cccs2)cc1 (configuration not stated) | 0.165µM | . | . | . | .
Cc1ccsc1CN(C(=O)COc1cccc(C)c1C)C1CCS(=O)(=O)C1 (configuration not stated) | / | / | / | . | /
O=C(CSc1ccc(-c2ccco2)nn1)c1ccccc1 | ? | . | 32 | . | 24
COc1cccc(/C=N/N=C(\N)c2nonc2N)c1O | . | . | 115.7 | . | 35.3
CCN(Cc1cnn(C)c1)C(=O)c1cc(COc2cc(C)c(Cl)c(C)c2)on1 | . | . | . | . | 24
COc1ccc(-c2nnnn2C)cc1S(=O)(=O)Nc1ccc(C)cc1C | ? | . | . | . | .
O=C(NCc1ccccc1)C(=O)NCC(c1cccs1)S(=O)(=O)c1ccccc1 (configuration not stated) | / | / | / | . | /
Cc1ccc2nc3c(nc2c1)-c1ccccc1C3=O | / | / | 32 | . | 20
COC(=O)C1=C(C)N(C2CCCCC2)C(=O)C1 | 1.9µM | . | . | . | .
CCOC(=O)c1sc(NC(=O)CC)nc1C | . | . | . | ? | .
CC(C)(C)C(=O)N1CCn2c1nc1ccccc12 | 2.6µM | . | . | ? | .
COc1cc(Br)c(C(C)NC(=O)c2ccc(C)cc2)cc1OC (configuration not stated) | ? | . | . | . | .
Cc1c(C(=O)O)sc2nc(/C=C/c3ccccc3OC(F)F)[nH]c(=O)c12 | 13.1µM | . | . | . | .
COc1ccc2cc(C(=O)Nc3ccccc3)sc(=O)c2c1OC | ? | . | 34 | . | 43
Cc1cc(Nc2ccc(Cl)cc2)nc(NCc2ccccc2)n1 | 0.52µM | 0.93µM | . | . | .
CCn1nnc(NC(=O)c2ccc([N+](=O)[O-])o2)n1 | . | .[5.75 µM] | . | . | .
O=C(O)c1nn(CCSc2ccccc2F)c(=O)c2ccccc12 | . | . | . | . | 23
COc1ccc(N/C(N)=N/c2nc(C)cc(C)n2)cc1 | / | / | / | . | /
Cc1nn(Cc2ccccc2)c(C)c1C(=O)NCC(c1cccs1)N1CCOCC1 (configuration not stated) | . | ? | / | . | /
C/C(CC(=O)Nc1ccc(Cl)cc1)=N\NC(=O)C(=O)N1CCCCC1 | . | . | 52 | . | 16
COc1ccc(N(CC(=O)Nc2cccnc2)S(C)(=O)=O)cc1 | . | . | . | . | .
Cc1[nH]c2ccccc2c1C(=O)CSC(=S)N(C)C | . | . | 74 | . | 30
O=C(CCCc1nc(-c2ccccc2Cl)no1)NC1CCCC1 | ? | ? | . | -74 | .
CC(Oc1ccc2ccc(=O)oc2c1)C(=O)c1ccccc1 (configuration not stated) | . | . | . | . | .
CCCCOc1ccc(-c2cc(C(=O)NNC(=S)NCC)c3ccccc3n2)cc1 | / | ? | . | -92.7 | .
C=CCNC(=O)c1cccc(C(F)(F)F)c1 | . | . | . | . | .
COc1ccc(CN(C)C(=O)c2ccc(Oc3ccccc3)cc2)cc1F | . | . | . | . | .
O=C1CN(C(=O)COc2ccccc2)C(c2ccc(F)cc2)c2cc(Br)ccc2N1 (configuration not stated) | / | / | / | . | /
